Screens as filed in PubChem.
RecA intein inh = Mtb RecA intein splicing inhibitors, primary screen, biochemical, fluorescence, HTS | Protein RecA (Mycobacterium tuberculosis (strain ATCC 25618 / H37Rv)), P9WHJ3 | cell-free RecA intein splicing | inhibition, % (no concentration beside the values) | actives 0.75% (n = 290,000); in the data active means inhibition above about 30%;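 further: 0% = vehicle wells and 100% = reference inhibitor control wells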
FadD28 binding = inhibitors of FadD28 bisubstrate probe binding, primary screen, biochemical, fluorescence polarization, single point. Mycobacterium tuberculosis FadD28 fatty-acid-AMP ligase. inhibition, % at 12.5 µM. actives 0.22% (n = 360,000). AID 588549, 2011; in the data active means inhibition above about 8.5%, passing the limit was not always enough
Rv3671c protease = Rv3671c serine protease inhibitors, primary screen, biochemical, fluorescence polarization, M. tuberculosis H37Rv | P9WHR9 | inhibition, % at 5.96 µM | actives 0.048% (n = 320,000) | AID 2606, 2010; in the data active means inhibition above about 38%;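 further: extracellular domain of Rv3671c used as enzyme; 0% = enzyme with DMSO and 100% = no enzyme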
Target sequence (P9WHR9 whole entry, looked up, the tested form may be a part): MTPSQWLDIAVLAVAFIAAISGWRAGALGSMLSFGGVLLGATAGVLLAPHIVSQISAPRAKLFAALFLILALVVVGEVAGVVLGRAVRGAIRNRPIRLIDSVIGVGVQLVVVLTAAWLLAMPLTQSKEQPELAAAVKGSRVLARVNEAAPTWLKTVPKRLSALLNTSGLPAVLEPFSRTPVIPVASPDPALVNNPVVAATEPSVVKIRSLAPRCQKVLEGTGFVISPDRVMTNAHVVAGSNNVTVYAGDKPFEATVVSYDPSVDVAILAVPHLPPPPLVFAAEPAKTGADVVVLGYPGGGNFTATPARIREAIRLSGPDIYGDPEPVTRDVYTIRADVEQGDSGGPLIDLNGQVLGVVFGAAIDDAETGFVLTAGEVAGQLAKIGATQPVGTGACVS
Mtb UGM inh = M. tuberculosis UGM enzyme inhibitors, primary screen, biochemical, fluorescence polarization, single point; UDP-galactopyranose mutase (Mycobacterium tuberculosis (strain ATCC 25618 / H37Rv)), …; purified UGM, fluorescence polarization probe displacement; inhibition, % at 10 µM; actives 0.06% (n = 320,000); in the data active means inhibition above about 10%, passing the limit was not always enough
Mtb BioA inh = M. tuberculosis BioA enzyme inhibitors, primary screen, biochemical, plate reader, single point, HTS. AID 602481, 2012. 7,8-diaminopelargonic acid synthase BioA (Mycobacterium tuberculosis). inhibition, % at 9.99 µM. actives 0.096% (n = 360,000). purified M. tuberculosis BioA enzyme; in the data active means inhibition above about 40%
Y pestis TopoI = Yersinia pestis topoisomerase I inhibitors, primary screen, biochemical, cleavage product accumulation, plate reader, single point | DNA topoisomerase I (Yersinia pestis CO92) | Y. pestis Topo-I cleavage product accumulation | activity, % at 10 µM | actives 0.064% (n = 360,000) | AID 504884, 2011; in the data active means activity above about 50%, passing the limit was not always enough
GFP chromo cs = counter-screen: blocks GFP chromophore formation, dose response, counter-screen, biochemical, fluorescence, homogeneous. AID 434968, 2010. shares compounds with RecA intein inh. EC50, µM. cell-free GFP chromophore formation. actives 83% (n = 2,100); call rule not given here
* marks the source's active call; other numbers are inactive results; nt = no result shown. Hits are enriched below; roughly 0.82% of the tested compounds scored in any of these assays.

SMILES | RecA intein inh | FadD28 binding | Rv3671c protease | Mtb UGM inh | Mtb BioA inh | Y pestis TopoI | GFP chromo cs
CN(C)C(=O)c1cc(C(=O)c2ccc(F)cc2F)c[nH]1 | -1 | 0 | 1 | -1 | 0 | 3 | nt
O=C(C[C@@H]1CC[C@@H]2[C@H](COC[C@@H](O)CN2C(=O)C2CCCC2)O1)NCc1ccncc1 | nt | nt | nt | nt | 0 | nt | nt
CCN(CC)CCNC(=O)CSc1c2c(nc3cc(Cl)ccc13)CCCC2 | 35* | -10 | -10 | 2 | nt | -11 | nt
CCOC(=O)C(Nc1ccc2ccccc2c1)C(=O)OCC | 71* | -1 | -8 | -2 | nt | 16 | 22*
CO[C@@H]1CN(C)C(=O)c2cc(NC(=O)c3ccccc3F)ccc2OC[C@H](C)NC[C@H]1C | nt | nt | nt | nt | 1 | nt | nt
Cc1ccc(C(O)(C(=O)NN(C(=O)c2ccccc2)c2ccccc2)c2ccc(C)cc2)cc1 | 0 | -3 | -48 | 1 | nt | -2 | nt
O=C(C[C@@H]1CC[C@H]2[C@@H](COC[C@@H](O)CN2S(=O)(=O)c2ccccc2)O1)NCc1ccc(-c2ccccc2)cc1 | nt | nt | nt | nt | 2 | nt | nt
C[C@@H]1CN([C@H](C)CO)C(=O)Cc2cc(NC(=O)Cc3cn(C)c4ccccc34)ccc2O[C@H]1CN(C)Cc1ccc2c(c1)OCO2 | nt | nt | nt | nt | 0 | nt | nt
Cn1cccc1/C=C1/C(=O)NC(=O)N(Cc2ccc(F)cc2)C1=O | 0 | 1 | 2 | 0 | nt | 3 | nt
CCCc1nn(C)c2c1C(c1ccncc1)C(C#N)=C(N)O2 (centres undefined) | 64* | -2 | 7 | -1 | -3 | -13 | 30*
CC(C)c1nnc(NC(=O)c2nc(S(=O)(=O)Cc3ccc(F)cc3)ncc2Cl)s1 | 82* | -3 | -5 | -4 | -1 | 6 | 16*
CC(C)(C)c1c(Cl)c(O)c(-c2ccccc2)c(=O)n1-c1ccccc1 | 31* | -3 | nt | nt | nt | 0 | >38
COc1ccc(C(=O)/C=C/c2ccc(OC)c(COc3ccccc3F)c2)cc1 | 18 | 2 | -15 | -1 | -3 | 11 | nt
Cc1ccccc1CS(=O)(=O)c1nnc([C@H](Cc2ccccc2)NC(=O)OC(C)(C)C)o1 | 41* | -1 | 2 | -1 | 0 | 27 | 12*
CCOC(=O)c1ccc(CC2S/C(=C(\C#N)C(C)=O)NC2=O)cc1 (centres undefined) | 82* | -2 | 6 | 5 | 0 | 3 | >38
C[C@@H]1CN([C@H](C)CO)C(=O)c2cc(NC(=O)C3CCCCC3)ccc2O[C@H]1CN(C)S(=O)(=O)c1ccccc1 | nt | nt | nt | nt | 2 | nt | nt
C[C@@H]1CN([C@H](C)CO)C(=O)c2cc(Br)cnc2O[C@H]1CN(C)C(=O)Nc1ccccc1 | nt | nt | nt | nt | 5 | nt | nt
NC(=O)C1CCN(C2=C(Cl)C(=O)c3ccccc3C2=O)CC1 | 43* | -4 | -71 | 3 | 2 | -2 | 0.54*
COc1ccc(NC(=O)N(C)C[C@H]2Oc3c(NC(=O)C4CC4)cccc3C(=O)N([C@H](C)CO)C[C@H]2C)cc1 | nt | nt | nt | nt | 4 | nt | nt
COC(=O)c1sc(-c2ccc(Cl)cc2)cc1NC(=O)/C=C/C(=O)O | 70* | -2 | -1 | 0 | 1 | 6 | 27*
CNC(=O)C[C@@H]1CC[C@H]2[C@@H](COc3ccc(NC(=O)Nc4ccc(F)cc4)cc3C(=O)N2C)O1 | nt | nt | nt | nt | 1 | nt | nt
Cc1ccc(CNC(=O)c2ccc(N(C)S(=O)(=O)c3ccccc3)cc2)cc1 | 37* | -2 | 0 | -3 | 1 | 32 | >38
Cc1cc2c3c(c1)C(C)CC(C)(C)N3C(=O)C2=C(C#N)C#N (centres undefined) | 39* | -3 | -7 | -1 | 0 | -14 | 3.7*
Cc1cc(C(=O)c2ccccc2)c(NC(=O)CCl)s1 | 58* | -3 | -7 | 0 | nt | 5 | 17*
O=C(O)c1ccc(/C=C2\SC(=S)N(NC(=O)c3ccccc3[N+](=O)[O-])C2=O)cc1 | -8 | -2 | nt | 2 | 0 | -1 | nt
SMILES | RecA intein inh | FadD28 binding | Rv3671c protease | Mtb UGM inh | Mtb BioA inh | Y pestis TopoI | GFP chromo cs
Cc1nn(-c2ccccc2)c2c1C(c1ccncc1)C(C#N)=C(N)O2 (centres undefined) | 38* | 0 | -3 | 1 | nt | -8 | 17*
COc1ccc(/C=C(/C#N)c2cccnc2)cc1OC | 0 | -4 | 4 | 1 | 58* | -4 | nt
O=C1Nc2ccccc2C12OCCS2 (centres undefined) | 0 | nt | 3 | 0 | nt | nt | nt
Cc1noc(C)c1NC(=O)N(C)C[C@@H]1Oc2ncc(C#CC(C)C)cc2C(=O)N([C@@H](C)CO)C[C@H]1C | nt | nt | nt | nt | 0 | nt | nt
CCc1cccc(NC(=O)CSCc2cc(=O)[nH][nH]2)c1 | 81* | 1 | -9 | 2 | -1 | -5 | 12*
O=C(O)CCN1C(=O)/C(=C\c2ccncc2)SC1=S | 0 | -1 | -2 | -1 | -1 | 1 | nt
O=C(O)CN1C(=O)/C(=C\c2cccc(OC(=O)c3ccco3)c2)SC1=S | 31* | -3 | 5 | 3 | 5 | 12 | >38
Oc1ccc(N=Nc2c(O)ccc3ccccc23)cc1 | 0 | 1 | -3 | 2 | -2 | -1 | nt
CO[C@@H](CN(C)S(=O)(=O)c1ccccc1)[C@@H](C)CN(Cc1ccccc1Cl)[C@@H](C)CO | nt | nt | nt | nt | 0 | nt | nt
COc1ccc(S(=O)(=O)N(C)C[C@H]2OCCCC[C@H](C)Oc3ccc(NC(=O)Nc4ccccc4)cc3C(=O)N([C@@H](C)CO)C[C@H]2C)cc1 | nt | nt | nt | nt | -2 | nt | nt
CC1C=CCC2C(=O)N(c3ccccc3OC(=O)c3ccco3)C(=O)C12 (centres undefined) | 14 | 1 | 9 | 2 | 0 | -9 | nt
Cc1cc(C)c(S(C)(=O)=O)c(Oc2cccc(C(F)(F)F)c2)n1 | 33* | -3 | -3 | 0 | nt | 3 | >38
C#CCOc1ccc(Br)cc1C(c1c(C)[nH][nH]c1=O)c1c(C)[nH][nH]c1=O | 94* | -4 | -7 | 4 | -1 | 4 | 2.2*
N#C/C(=C\c1cccc(O)c1)c1nc2ccccc2o1 | 69* | -4 | -4 | 1 | 0 | 2 | 21*
CCC1=C/C(=C/c2sc3ccccc3[n+]2CC)CC(C)(C)C1 | 11 | nt | -12 | -2 | nt | nt | nt
C[C@@H]1CN([C@H](C)CO)C(=O)Cc2cc(NC(=O)CCCCCC(=O)Nc3ccccc3N)ccc2O[C@H]1CN(C)S(=O)(=O)c1cn(C)cn1 | nt | nt | nt | nt | 4 | nt | nt
COc1ccc(CSCC(=O)Nc2ccc(S(=O)(=O)N3CCCCCC3)cc2)cc1 | 7 | 12* | -41 | 2 | nt | 33 | nt
